Data reported in PubChem BioAssay (NCI).
About 83,000 compounds went through this panel and 20% of them were active in at least one assay; those are over-represented in the sample as a whole.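 Cells were grown in 96-well plates and exposed to the test compound at a single concentration for 48 hours; results are reported as percent growth, with values below 10 considered active.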 Active and inactive are the calls of the source.

What was measured:
Assay in all cases: NCI-60 one-dose screen, 48 h (100 = growth as untreated, 0 = no growth, -100 = all killed)
[1] = tested on: NCI-H23 lung; conditions: 10 µM unless noted
[2] = tested on: NCI-H226 lung; conditions: 10 µM unless noted
[3] = tested on: NCI-H322M lung; conditions: 10 µM unless noted
[4] = tested on: HOP-62 NSCLC; conditions: 10 µM unless noted
[5] = tested on: NCI-H460 lung; conditions: 10 µM unless noted
[6] = tested on: HOP-92 NSCLC; conditions: 10 µM unless noted
[7] = tested on: NCI-H522 lung; conditions: 10 µM
[8] = tested on: 786-0 renal; conditions: 10 µM unless noted
[9] = tested on: COLO 205 colon; conditions: 10 µM unless noted
[10] = tested on: DU-145 prostate; conditions: 10 µM unless noted
[11] = tested on: K-562 leukemia; conditions: 10 µM unless noted
[12] = tested on: MALME-3M melanoma; conditions: 10 µM unless noted
[13] = tested on: MDA-MB-231 breast; conditions: 10 µM unless noted
[14] = tested on: RXF 393 renal; conditions: 10 µM unless noted
[15] = tested on: SF-268 CNS; conditions: 10 µM unless noted
[16] = tested on: SF-295 CNS; conditions: 10 µM unless noted
[17] = tested on: SF-539 CNS; conditions: 10 µM unless noted
[18] = tested on: UACC-257 melanoma; conditions: 10 µM unless noted
[19] = tested on: M14 melanoma; conditions: 10 µM unless noted

Measured: growth

Cc1cc(C)c(C(=O)c2cccs2)c(C)c1
inactive: [1] 100% | [2] 99.8% | [3] 106% | [4] 95.2% | [5] 109% | [6] 74.4% | [7] 93.3% | [8] 100% | [9] 103% | [10] 111% | [11] 98.4% | [12] 110% | [13] 107% | [14] 110% | [15] 104% | [16] 122% | [17] 106% | [18] 99.3% | [19] 103%

CC[C@H]1CN2CCc3cc(OC)c(OC)cc3C2C[C@@H]1CC1NCCc2cc(OC)c(OC)cc21 (some centres not stated)
active: [1] -34.3% | [2] -25.4% | [3] -23.2% | [4] -29.4% | [5] -25.6% | [6] -17.8% | [7] -71.2% | [8] -19.6% | [9] -66.1% | [10] -31.6% | [11] -6.17% | [12] -58.1% | [13] -45.5% | [14] -42.9% | [15] -25.6% | [16] -29.2% | [17] -59.7% | [18] -27.8% | [19] -82.9%

CSc1nc2nc3c(c(-c4ccc(C)cc4)c2c(=O)[nH]1)CN(C)C/C3=C\c1ccc(C)cc1
inactive: [1] 88.4% | [2] 102% | [3] 103% | [4] 115% | [5] 111% | [6] 97.3% | [7] 93.2% | [8] 111% | [9] 121% | [10] 99.4% | [11] 103% | [12] 120% | [13] 86.3% | [14] 109% | [15] 90.9% | [16] 111% | [17] 124% | [18] 79.7% | [19] 104%

COc1ccc(C2CC(c3ccc(Nc4ccnc5cc(Cl)ccc45)cc3)=NN2C(C)=O)cc1 (configuration not stated)
inactive: [1] 84.3% | [2] 79.2% | [3] 98.8% | [4] 89.4% | [5] 85.4% | [6] 36.5% | [7] 67.3% | [8] 81.2% | [9] 96% | [10] 88.1% | [11] 32.3% | [12] 58.2% | [13] 80.9% | [14] 73.1% | [15] 72.2% | [16] 42.6% | [17] 95.8% | [18] 88% | [19] 79.5%

COc1cc(/C=C2\SC(N3CCCCC3)=NC2=O)ccc1OCCCCCCOc1ccc(/C=C2\SC(N3CCCCC3)=NC2=O)cc1OC
inactive: [3] 48.3% | [6] 32.2% | [8] 50.5% | [13] 20.9% | [19] 13.1%
active: [1] 5.35% | [2] -20.1% | [4] 6.62% | [5] -45.4% | [7] -11.5% | [9] 0.374% | [10] -7% | [11] 3.85% | [12] 5.59% | [14] -44.3% | [15] -1.61% | [16] 4.37% | [17] -1.19% | [18] -0.986%

Cc1ccc(/C=C/C(=O)c2ccc(F)cc2)s1
inactive: [1] 85% | [2] 85.1% | [3] 94.2% | [4] 103% | [5] 80.6% | [6] 64% | [7] 62.8% | [8] 76.7% | [9] 108% | [10] 90.8% | [11] 38.1% | [12] 78.9% | [13] 105% | [14] 84.8% | [15] 92.2% | [16] 88.5% | [17] 103% | [18] 90.3% | [19] 95.1%

NS(=O)(=O)c1cc(C2(O)NC(=O)c3ccccc32)ccc1Cl (configuration not stated)
inactive: [1] 106% | [2] 97.9% | [3] 89.6% | [4] 109% | [5] 111% | [6] 104% | [7] 99.5% | [8] 102% | [9] 103% | [10] 116% | [11] 111% | [12] 95.4% | [13] 112% | [14] 109% | [15] 109% | [16] 103% | [17] 97.7% | [18] 112% | [19] 104%

NC(=NCCCCCCN=C(N)/N=C(\N)Nc1ccc(Cl)cc1)/N=C(\N)Nc1ccc(Cl)cc1
active: [1] 8.42% | [2] -9.31% | [4] -25.3% | [5] -1.1% | [6] -3.2% | [7] -11.1% | [9] -96.4% | [11] 8.11% | [13] 0.0954% | [14] 1.06% | [16] -9.13% | [17] 0.167%
inactive: [3] 19.8% | [8] 14% | [10] 33.2% | [12] 26.7% | [15] 20.8% | [18] 33.7% | [19] 22.6%
